Assay results: PubChem BioAssay (NCATS)
Results filed as inconclusive are left out. Calls of active or inactive are those of the source. Unless noted, calls follow the shape of the dose curve; as a rule, active = well fitted curve in the direction sought with a large enough effect; inconclusive = small, poorly fitted or top-dose-only effect, or another doubt; inactive = no such curve, though single readings can be large; an effect the other way counts as inactive or inconclusive.

Experiments:
[1] = target: Cytochrome P450 3A4 (Homo sapiens) (UniProt P08684); experiment: qHTS Assay for Inhibitors and Substrates of Cytochrome P450 3A4 (AID 884); also: % is scaled to controls: 0 for no effect and ±100 for the full control effect; nearly all actives have a fitted effect of over 50% in size
Summary of the method: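 Luminescent readout of luciferin produced by CYP3A4 (20 nM) dealkylation of Luciferin-PPXE, 25 uM (its KM). NADPH-driven reaction ran 60 min at RT after 10 min compound preincubation; data scaled to 57 uM ketoconazole as 100% inhibition.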

[2] = Confirmation and Secondary Assay for Modulators of Hemoglobin Beta Chain Splicing at IVS2 705 locus (AID 930);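 also: HeLa cells stably expressing the EGFP-705 splicing reporter; GFP fluorescence per well restored by corrected splicing of the IVS2-705 intron in EGFP; % of control where 0% means no effect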
Summary of the method: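 Fluorescence gain (488 nm laser, 500-520 nm PMT) reflects restored correct splicing of a mutant IVS2-705 intron inside EGFP in stably transfected HeLa cells after 2-day compound treatment.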

[3] = qHTS Assay for Lipid Storage Modulators (AID 1519; calls by dose curve; as to activity change, negative = inhibition: % is scaled to controls: 0 for no effect and ±100 for the full control effect); settings: Drosophila S3 cells, BODIPY lipid droplet/cell ratio, laser cytometry, cells loaded with oleic acid
Summary of the method: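 Cells seeded at 5,000 per well were treated with compounds over a concentration series and loaded with oleic acid (400 uM, as added). Lipid droplet fluorescence (488 nm excitation, 500-530 nm channel) was read by laser-scanning cytometry and normalized to 20 uM Triacsin C.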

[4] = target: ATP-dependent 6-phosphofructokinase (Trypanosoma brucei brucei) (UniProt O15648); experiment: qHTS Assay to Find Inhibitors of T. brucei phosphofructokinase: hit validation (AID 492961);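 also: luminescence reports ADP formed as PFK phosphorylates fructose-6-phosphate with ATP; % is scaled to controls: 0 for no effect and ±100 for the full control effect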
Summary of the method: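 Measures ADP output of PFK (1.25 nM) at 0.1 mM ATP, 0.5 mM F6P, pH 8.0 TEA buffer with 5 mM MgCl2. No-enzyme wells define full inhibition; uninhibited enzyme wells define zero.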

[5] = target: Ubiquitin carboxyl-terminal hydrolase 1 (Homo sapiens) (UniProt O94782); experiment: Inhibitors of USP1/UAF1: Pilot qHTS (AID 504865);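 also: rhodamine fluorescence freed from ubiquitin-rhodamine substrate followed over time; top concentration of the series differs between compounds; % is scaled to controls: 0 for no effect and ±100 for the full control effect; nearly all actives have a fitted effect of over 35% in size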
Summary of the method: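 USP1/UAF1 complex (1nM) preincubated with compound 15 min at room temperature, then Ub-Rho substrate (150nM final) added. Fluorescence read kinetically at 480/540 nm, 6 reads every 60 seconds. Buffer: 50mM HEPES pH 7.8, 0.5mM EDTA, 0.1 mg/ml BSA, 1mM TCEP, 0.01% Tween-20.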

[6] = target: Luciferin 4-monooxygenase (Photinus pyralis) (UniProt P08659); experiment: Biochemical firefly luciferase enzyme assay for NPC (AID 624030);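 also: purified P. pyralis luciferase at 10 nM with luciferin and ATP substrate; 0% = DMSO and -100% = full luciferase inhibition by PTC124 control; nearly all actives have a fitted effect of over 70% in size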
Summary of the method: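 Direct inhibition of firefly luciferase enzyme (10 nM final, 50 mM Tris Acetate) assessed by luminescence within 5 minutes. Percent activity scaled between DMSO and PTC124 positive control, with concentration-effect curves classified by fit quality and response.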

[7] = S16 Schwann cell viability assay (CellTiter-Glo assay) (AID 624031);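 also: native untransfected S16 rat Schwann cells; cellular ATP luminescence as a viability measure; plate controls were DMSO-treated cells for no effect and cell-free wells for full effect; nearly all actives have a fitted effect of over 70% in size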
Summary of the method: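 Parental S16 cells, 24 h compound, 37 °C. ATP-luminescence viability; DMSO = 0% activity, empty wells as reference; curves classified by fit quality and efficacy.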

[8] = S16 Schwann cell PMP22 intronic element firefly luciferase assay (AID 624032);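 also: plate controls were DMSO for no effect and PTC124 positive control mean for full effect; nearly all actives have a fitted effect of over 30% in size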
Summary of the method: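 Luciferase reporter of PMP22 intronic-element expression in stably transfected S16 rat Schwann cells, read by ONE-Glo luminescence after 24 h compound exposure at 37 C. Activity scaled between DMSO (0%) and positive-control PTC124; concentration-effect curves quality-classified.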

[9] = qHTS Assay for Identifying Gametocytocidal Compounds (AID 743244);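 also: % is scaled to controls: 0 for no effect and ±100 for the full control effect; actives lower the fluorescent signal which means gametocytes are killed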; settings: P. falciparum 3D7 stage III-V gametocytes, alamarBlue, 72 h; max response: stronger effect = lower value
Summary of the method: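 P. falciparum 3D7 stage III–V gametocytes (20,000 cells/well) were exposed to compounds for 72 h at 37 °C, 5% CO2. AlamarBlue was then added for 24 h; decreased resorufin fluorescence (Ex 525/Em 598 nm) indicated loss of viability.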

[10] = P-glycoprotein substrates identified in KB-8-5-11 adenocarcinoma cell line, qHTS therapeutic library screen (AID 1346987); also: % is scaled to controls: 0 for no effect and ±100 for the full control effect; nearly all actives have a fitted effect of over 65% in size
Summary of the method: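 In this qHTS, P-gp-rich KB-8-5-11 cells received library compounds across a concentration range. Viability was quantified by luminescence after 72 h at 37 degree C.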

[11] = qHTS for Inhibitors of the Functional Ribonucleoprotein Complex (vRNP) of Lassa (LASV) Arenavirus: LASV Primary Screen - GLuc reporter signal (AID 1347082; calls by dose curve; tested in HEK293 reporter line; also: % is scaled to controls: 0 for no effect and ±100 for the full control effect; nearly all actives have a fitted effect of over 60% in size)
[12] = qHTS for Inhibitors of the Functional Ribonucleoprotein Complex (vRNP) of Lassa (LASV) Arenavirus: Viability assay - alamar blue signal for LASV Primary Screen (AID 1347083; calls by dose curve; tested in HEK293 reporter line; also: % is scaled to controls: 0 for no effect and ±100 for the full control effect; nearly all actives have a fitted effect of over 80% in size)
[13] = qHTS for Inhibitors of the Functional Ribonucleoprotein Complex (vRNP) of Lymphocytic Choriomeningitis Arenaviruses (LCMV): Viability assay - alamar blue signal for LCMV Primary Screen (AID 1347085; calls by dose curve; tested in HEK293 reporter line; also: % is scaled to controls: 0 for no effect and ±100 for the full control effect; nearly all actives have a fitted effect of over 80% in size)
[14] = target: Nucleoprotein (Lymphocytic choriomeningitis virus (strain Armstrong)) (UniProt P09992); experiment: qHTS for Inhibitors of the Functional Ribonucleoprotein Complex (vRNP) of Lymphocytic Choriomeningitis Arenaviruses (LCMV): LCMV Primary Screen - GLuc reporter signal (AID 1347086; calls by dose curve; also: % is scaled to controls: 0 for no effect and ±100 for the full control effect; nearly all actives have a fitted effect of over 70% in size)
[15] = qHTS profiling for inhibitors of Plasmodium falciparum proliferation (AID 504749);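 also: 0% = DMSO vehicle and full inhibition = artemisinin control; nearly all actives have a fitted effect of over 60% in size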; settings: P. falciparum in erythrocytes, SYBR Green DNA, 72 h, at 28.7 µM (top of the series)
Summary of the method: (§1)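 In a 72 h erythrocytic culture (37 C, humidified, 5% CO2) at 2.5% hematocrit and 0.3% starting parasitemia, compounds were tested; SYBR Green I in detergent lysis buffer stained parasite DNA overnight.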

3D7 = experiment: as above; settings: P. falciparum in erythrocytes, SYBR Green DNA, 72 h; series mostly up to 28.7 µM
Summary of the method: as §1

7G8 = experiment: as above; settings: P. falciparum in erythrocytes, SYBR Green DNA, 72 h; series mostly up to 28.7 µM
Summary of the method: as §1

AA1029 = experiment: as above; settings: P. falciparum in erythrocytes, SYBR Green DNA, 72 h; series mostly up to 28.7 µM
Summary of the method: as §1

AS120 = experiment: as above; settings: P. falciparum in erythrocytes, SYBR Green DNA, 72 h; series mostly up to 28.7 µM
Summary of the method: as §1

ATS189 = experiment: as above; settings: P. falciparum in erythrocytes, SYBR Green DNA, 72 h; series mostly up to 28.7 µM
Summary of the method: as §1

ATS95 = experiment: as above; settings: P. falciparum in erythrocytes, SYBR Green DNA, 72 h; series mostly up to 28.7 µM
Summary of the method: as §1

C2A = experiment: as above; settings: P. falciparum in erythrocytes, SYBR Green DNA, 72 h; series mostly up to 28.7 µM
Summary of the method: as §1

CP185 = experiment: as above; settings: P. falciparum in erythrocytes, SYBR Green DNA, 72 h; series mostly up to 28.7 µM
Summary of the method: as §1

CP191 = experiment: as above; settings: P. falciparum in erythrocytes, SYBR Green DNA, 72 h; series mostly up to 28.7 µM
Summary of the method: as §1

CP192 = experiment: as above; settings: P. falciparum in erythrocytes, SYBR Green DNA, 72 h; series mostly up to 28.7 µM
Summary of the method: as §1

CP194 = experiment: as above; settings: P. falciparum in erythrocytes, SYBR Green DNA, 72 h; series mostly up to 28.7 µM
Summary of the method: as §1

CP201 = experiment: as above; settings: P. falciparum in erythrocytes, SYBR Green DNA, 72 h; series mostly up to 28.7 µM
Summary of the method: as §1

CP203 = experiment: as above; settings: P. falciparum in erythrocytes, SYBR Green DNA, 72 h; series mostly up to 28.7 µM
Summary of the method: as §1

CP211 = experiment: as above; settings: P. falciparum in erythrocytes, SYBR Green DNA, 72 h; series mostly up to 28.7 µM
Summary of the method: as §1

CP215 = experiment: as above; settings: P. falciparum in erythrocytes, SYBR Green DNA, 72 h; series mostly up to 28.7 µM
Summary of the method: as §1

CP217 = experiment: as above; settings: P. falciparum in erythrocytes, SYBR Green DNA, 72 h; series mostly up to 28.7 µM
Summary of the method: as §1

CP237 = experiment: as above; settings: P. falciparum in erythrocytes, SYBR Green DNA, 72 h; series mostly up to 28.7 µM
Summary of the method: as §1

CP238 = experiment: as above; settings: P. falciparum in erythrocytes, SYBR Green DNA, 72 h; series mostly up to 28.7 µM
Summary of the method: as §1

CP247 = experiment: as above; settings: P. falciparum in erythrocytes, SYBR Green DNA, 72 h; series mostly up to 28.7 µM
Summary of the method: as §1

CP250 = experiment: as above; settings: P. falciparum in erythrocytes, SYBR Green DNA, 72 h; series mostly up to 28.7 µM
Summary of the method: as §1

CP252 = experiment: as above; settings: P. falciparum in erythrocytes, SYBR Green DNA, 72 h; series mostly up to 28.7 µM
Summary of the method: as §1

Cytochrome P450 3A4 (Homo sapiens), sequence (P08684 whole entry, looked up): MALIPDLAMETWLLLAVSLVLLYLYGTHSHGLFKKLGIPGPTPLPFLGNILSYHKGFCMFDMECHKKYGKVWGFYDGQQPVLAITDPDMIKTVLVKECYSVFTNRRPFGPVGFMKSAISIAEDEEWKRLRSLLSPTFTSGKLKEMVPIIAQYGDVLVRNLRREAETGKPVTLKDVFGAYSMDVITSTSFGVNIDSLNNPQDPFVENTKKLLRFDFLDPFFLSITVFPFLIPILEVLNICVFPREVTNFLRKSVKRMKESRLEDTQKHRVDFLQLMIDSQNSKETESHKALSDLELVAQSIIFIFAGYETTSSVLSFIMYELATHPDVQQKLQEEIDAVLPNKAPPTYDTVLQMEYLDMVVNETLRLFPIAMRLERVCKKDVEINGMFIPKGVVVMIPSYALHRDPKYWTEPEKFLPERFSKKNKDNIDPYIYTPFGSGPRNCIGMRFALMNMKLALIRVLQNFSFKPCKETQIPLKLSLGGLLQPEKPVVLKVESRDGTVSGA
Nucleoprotein (Lymphocytic choriomeningitis virus (strain Armstrong)), sequence (P09992 whole entry, looked up): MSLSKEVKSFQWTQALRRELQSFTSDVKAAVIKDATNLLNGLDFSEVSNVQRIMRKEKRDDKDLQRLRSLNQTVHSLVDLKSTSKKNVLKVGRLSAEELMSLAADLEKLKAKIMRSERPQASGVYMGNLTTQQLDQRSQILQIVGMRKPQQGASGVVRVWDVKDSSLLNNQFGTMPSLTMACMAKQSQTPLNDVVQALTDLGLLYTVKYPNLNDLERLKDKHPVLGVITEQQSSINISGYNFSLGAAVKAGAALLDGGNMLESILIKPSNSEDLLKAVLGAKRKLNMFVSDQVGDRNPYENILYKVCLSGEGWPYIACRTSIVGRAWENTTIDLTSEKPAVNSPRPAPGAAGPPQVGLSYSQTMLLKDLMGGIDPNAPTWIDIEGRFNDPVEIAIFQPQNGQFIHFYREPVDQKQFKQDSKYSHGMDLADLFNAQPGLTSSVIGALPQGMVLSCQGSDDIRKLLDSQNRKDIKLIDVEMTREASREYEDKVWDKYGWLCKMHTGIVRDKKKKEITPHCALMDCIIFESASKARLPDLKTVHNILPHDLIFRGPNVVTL
ATP-dependent 6-phosphofructokinase (Trypanosoma brucei brucei), sequence (O15648 whole entry, looked up): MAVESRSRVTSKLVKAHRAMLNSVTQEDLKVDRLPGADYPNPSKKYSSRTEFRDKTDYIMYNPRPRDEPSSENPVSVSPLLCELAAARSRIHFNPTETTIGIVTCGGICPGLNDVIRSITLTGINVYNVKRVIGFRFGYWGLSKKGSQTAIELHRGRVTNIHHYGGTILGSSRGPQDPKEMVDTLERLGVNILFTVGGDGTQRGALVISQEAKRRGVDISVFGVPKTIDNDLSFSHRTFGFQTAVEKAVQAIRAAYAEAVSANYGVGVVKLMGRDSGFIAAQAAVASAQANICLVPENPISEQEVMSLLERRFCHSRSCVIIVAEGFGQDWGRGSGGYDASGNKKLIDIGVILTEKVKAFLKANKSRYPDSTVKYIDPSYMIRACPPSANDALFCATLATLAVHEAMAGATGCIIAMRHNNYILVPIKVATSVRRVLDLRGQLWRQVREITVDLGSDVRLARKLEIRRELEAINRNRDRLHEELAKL
Ubiquitin carboxyl-terminal hydrolase 1 (Homo sapiens), sequence (O94782 whole entry, looked up): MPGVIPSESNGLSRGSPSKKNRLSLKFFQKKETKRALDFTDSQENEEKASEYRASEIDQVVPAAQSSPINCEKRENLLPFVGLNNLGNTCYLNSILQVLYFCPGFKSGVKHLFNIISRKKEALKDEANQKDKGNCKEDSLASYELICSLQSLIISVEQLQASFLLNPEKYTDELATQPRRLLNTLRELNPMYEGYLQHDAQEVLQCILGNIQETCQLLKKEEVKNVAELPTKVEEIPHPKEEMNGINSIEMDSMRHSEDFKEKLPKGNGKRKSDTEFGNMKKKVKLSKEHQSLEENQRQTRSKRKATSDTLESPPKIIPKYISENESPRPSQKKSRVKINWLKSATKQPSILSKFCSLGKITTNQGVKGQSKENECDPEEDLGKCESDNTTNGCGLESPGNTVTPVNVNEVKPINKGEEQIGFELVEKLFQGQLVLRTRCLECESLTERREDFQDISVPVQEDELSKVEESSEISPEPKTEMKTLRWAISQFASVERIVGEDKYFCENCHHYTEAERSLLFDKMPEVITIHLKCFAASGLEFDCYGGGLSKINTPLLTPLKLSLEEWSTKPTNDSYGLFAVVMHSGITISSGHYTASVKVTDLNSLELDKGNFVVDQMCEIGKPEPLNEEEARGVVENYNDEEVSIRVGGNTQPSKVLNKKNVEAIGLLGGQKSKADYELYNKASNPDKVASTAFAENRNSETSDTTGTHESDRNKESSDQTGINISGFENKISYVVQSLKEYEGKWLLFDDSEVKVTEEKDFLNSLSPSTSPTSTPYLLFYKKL
Luciferin 4-monooxygenase (Photinus pyralis), sequence (P08659 whole entry, looked up): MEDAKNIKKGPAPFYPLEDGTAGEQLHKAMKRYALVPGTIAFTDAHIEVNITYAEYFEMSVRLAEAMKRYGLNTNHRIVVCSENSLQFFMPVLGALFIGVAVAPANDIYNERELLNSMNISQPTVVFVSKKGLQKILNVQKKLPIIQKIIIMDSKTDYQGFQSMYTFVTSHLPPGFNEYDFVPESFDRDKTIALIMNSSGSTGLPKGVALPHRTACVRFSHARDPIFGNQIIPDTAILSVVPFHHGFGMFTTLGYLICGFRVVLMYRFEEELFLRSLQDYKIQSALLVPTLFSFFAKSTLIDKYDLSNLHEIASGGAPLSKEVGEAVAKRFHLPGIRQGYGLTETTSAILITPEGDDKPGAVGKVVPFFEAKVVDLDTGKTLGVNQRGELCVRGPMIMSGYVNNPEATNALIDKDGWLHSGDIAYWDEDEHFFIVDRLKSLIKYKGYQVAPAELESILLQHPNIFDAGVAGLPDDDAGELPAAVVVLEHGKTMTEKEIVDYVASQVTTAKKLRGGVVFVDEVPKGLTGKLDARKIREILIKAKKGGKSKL

C[N+](C)(C)CC(=O)[O-]
6.22%: max response ([3]; measured here: lipid channel max response)
0.576%: max response ([3]; measured here: cell count channel max response)
inactive: Potency [1] | outcome [2] | activity change, negative = inhibition ([3]; at 57.5 µM (top of the series)) 3.78% | Potency [4] | Potency [5] | Potency [6] | Potency [7] | Potency [8] | max response [9] 14.9% | Potency [10] | Potency [11] | Potency [12] | Potency [13] | Potency [14] | activity, negative = inhibition ([15]; parasite line A) 11.4% | activity, negative = inhibition ([15]; parasite line B) 8.81% | Potency (3D7) | Potency (7G8) | Potency (AA1029) | Potency (AS120) | Potency (ATS189) | Potency (ATS95) | Potency (C2A) | Potency (CP185) | Potency (CP191) | Potency (CP192) | Potency (CP194) | Potency (CP201) | Potency (CP203) | Potency (CP211) | Potency (CP215) | Potency (CP217) | Potency (CP237) | Potency (CP238) | Potency (CP247) | Potency (CP250) | Potency (CP252)
